Z-score data for 35 compounds are collected here from PubChem BioAssay.

Structures are written as SMILES. Activity calls are given as the source filed them.

This assay in a line: changes in parasitized red cell lysis, either direction – P. falciparum Indochina, OD700, 3 h, PSAC antagonist project, primary screen (AID 1156). To be noted: P. falciparum-infected erythrocytes, osmotic lysis, higher = more signal, called active from +8 up or from −8 down.
In the case of `COC(=O)C1(Cc2ccccc2)C=C2C(=C(C(C)C)C(=O)C2C)CN1` (stereo not given), the z-score was 1.42 (inactive). For `Cc1c(NC(=O)/C(C#N)=C/C=C/c2ccccc2[N+](=O)[O-])c(=O)n(-c2ccccc2)n1C` the value was 0.681 (inactive); for `[N-]=[N+]=NCc1ccccc1C[C@@]1(C(=O)NCCN2CCOCC2)N=C(c2ccc(OCCCO)cc2)O[C@@H]1c1ccccc1N=[N+]=[N-]`, 2.72 (inactive). With `C[n+]1ccc(CCCO)cc1`, the z-score was 1.87 (inactive). In the case of `CN1C(=O)C2C=CC(C(O)c3c(F)cccc3Cl)N(Nc3ccccc3)C2C1=O` (stereo not given), the z-score was -0.108 (inactive). `C=C[C@@H](C)[C@H](OC(=O)Nc1ccc(SC)cc1)c1ccc(OCCO)cc1`: the z-score is 3.4 (inactive).

With `CC(C)C(O)C1C=CC2C(=O)N(C)C(=O)C2N1N(c1ccccc1)c1ccccc1` (stereo not given), the z-score is -0.255 (inactive). For `O=C1c2ccccc2[C@](Cc2ccccc2I)(C(=O)NCc2ccccc2)[C@H](c2ccc(CO)cc2)N1C1CCCCC1` the value was 0.0371 (inactive). The value for `CC(=O)n1cc(C(O)C2C=CC3C(=O)N(Cc4ccccc4)C(=O)C3N2n2cnnc2)c2ccccc21` (stereo not given) was 0.927 (inactive); that for `COc1cc2c(cc1OC)CN(C(=O)[C@H]1[C@@H]3C(=O)O[C@@H](c4ccccc4)[C@@H](c4ccccc4)N3[C@@H](c3ccc(OCCO)cc3)[C@]13C(=O)Nc1ccc(C#CC4(O)CCCCCC4)cc13)CC2` was 1.08 (inactive). As for `O=c1cccc(-c2ccc(C(F)(F)F)cc2)o1`, the z-score was -1.13 (inactive). For `COc1ccc(C(O)C2C=CC3C(=O)N(Cc4ccccc4)C(=O)C3N2n2cnnc2)c2ccccc12` (stereo not given), the z-score is 1.57 (inactive). Consider `CC(C)(C)OC(=O)CC[C@]1(C(=O)NCCN2CCOCC2)N=C(c2ccc(OCCCO)cc2)O[C@H]1c1ccccc1N=[N+]=[N-]`, for which the z-score was 2.64 (inactive). Take `C=CC[C@H](OC(=O)Nc1ccc(OC)cc1)c1ccc(O)c2ccccc12`: the z-score is -0.0585 (inactive). The value for `COC(=O)[C@@]1(Cc2ccc(OC)cc2)[C@H]2c3cc(C(=O)N4CCCC4)n(CCc4cc5ccccc5[nH]4)c3C[C@H]2CN1C(=O)c1ccccc1` was 1.45 (inactive); that for `COc1ccc(CCNC(=O)[C@@]2(Sc3ccc(C)cc3)CC(=O)N(Cc3cc(C(F)(F)F)cc(C(F)(F)F)c3)[C@@H]2c2ccc(CO)cc2I)cc1` was -0.459 (inactive).

In the case of `COc1ccc(C(O)C2C=CC3C(=O)N(C)C(=O)C3N2N2CCCCC2)cc1` (stereo not given), the z-score was -0.138 (inactive). With `COc1ccc([Si](C)(C)[C@@H]2[C@@H](CC(=O)N3CCC[C@H]3CO)O[C@]3(C(=O)N(Cc4ccc(N5C(=O)c6cccc7cccc5c67)cc4)c4ccccc43)[C@H]2C)cc1`, the z-score is 1.06 (inactive). `O=C1c2ccccc2[C@@]2(Cc3ccccc3N(C3CC3)C2=O)[C@H](c2ccc(CO)cc2)N1C1CCCCC1`: the z-score was 0.181 (inactive). On to `CCOC(=O)C1=CC[C@@H](c2cc(Cl)ccc2Cl)N(S(=O)(=O)c2ccc(C)cc2)[C@H]1c1ccc(OC)cc1`, for which the z-score was 0.926 (inactive). `CC=CC(O)C1C=CC2C(=O)N(C)C(=O)C2N1N1CCCCC1` (stereo not given): the z-score is -0.343 (inactive). For the compound `C=C(C(=O)CC[C@H](OC(C)=O)c1cccc(OCCO)c1)C(C)C`, the z-score was 1.7 (inactive). Take `CC(C)C(=C=CC[C@H](O)c1ccc(OCCO)cc1)C[C@H](O)c1cc(Cl)cc(Cl)c1O`: the z-score is 1.44 (inactive). In the case of `COc1ccc(C#Cc2ccc3c(c2)[C@]2(C(=O)N3)[C@H](C(=O)N3CCc4cc(OC)c(OC)cc4C3)[C@H]3C(=O)O[C@H](c4ccccc4)[C@H](c4ccccc4)N3[C@@H]2c2ccc(O)cc2)cc1`, the z-score is -0.103 (inactive). In the case of `CN1C(=O)[C@@]2(CCS(=O)(=O)c3ccccc3)N=C(c3ccc(OCCCO)cc3)O[C@H]2c2ccccc21`, the z-score is 0.141 (inactive). For the compound `CC[C@H]1C2=C3C(CC[C@H]4C(OCc5ccc(F)cc5C(F)(F)F)OC[C@](C)([C@@H]34)N(C(=O)OC(C)(C)C)C2)C2COC(=O)OCC21` (stereo not given in full), the z-score was 1.63 (inactive).

Regarding `Cc1ccc(S[C@]2(C(=O)NCc3ccccc3)CC(=O)N(C(C)C)[C@@H]2c2ccc(CO)cc2I)cc1`, the z-score was 0.121 (inactive).

In the case of `Cc1ccc(C(C)CC(O)C2C=CC3C(=O)N(c4ccccc4)C(=O)C3N2Nc2ccc(C(C)C)cc2)o1` (stereo not given), the z-score was 0.948 (inactive). For `COCCOC(=O)N1C(=O)[C@@]2(c3cc(C#Cc4ccc(OC)cc4)ccc31)[C@H](C(=O)NC[C@H](O)c1ccccc1)[C@H]1C(=O)O[C@H](c3ccccc3)[C@H](c3ccccc3)N1[C@@H]2c1ccc(O)cc1` the value was -0.784 (inactive); for `COCCOC(=O)N1C(=O)[C@@]2(c3cc(C#CC4(O)CCCCCC4)ccc31)[C@H](C(N)=O)[C@H]1C(=O)O[C@H](c3ccccc3)[C@H](c3ccccc3)N1[C@@H]2c1ccc(O)cc1`, 2.21 (inactive). In the case of `CC1CC/C=C\[C@H]2OC34C=CCN(C(C)C)C(=O)[C@H]3N(CCCCCO)C(=O)[C@@H]4C2C(=O)O1` (stereo not given in full), the z-score was 0.66 (inactive). For the compound `CCOC(=O)C1=CC[C@@H](c2ccccc2)N(S(=O)(=O)c2ccc(C)cc2)C1`, the z-score is 0.517 (inactive). Take `CCN(CC)c1ccc(N2CC=CC34O[C@@H]5/C=C\CCC(C)OC(=O)C5[C@H]3C(=O)N(CCO)[C@@H]4C2=O)cc1` (stereo not given in full): the z-score was 0.411 (inactive). In the case of `C=CCOC(=O)[C@H]1[C@@H]2C(=O)O[C@@H](c3ccccc3)[C@@H](c3ccccc3)N2[C@@H](c2ccc(OCCOC(=O)[C@H]3C[C@H]4C(=O)N[C@@H](CCCC[N+](C)(C)C)C(=O)N4[C@H]3c3cccc(OCCO)c3)cc2)[C@]12C(=O)Nc1ccc(I)cc12`, the z-score is 1.58 (inactive). For `O=C1C[C@@](C(=O)NCC(F)(F)F)(c2ccc([N+](=O)[O-])cc2)[C@@H](c2ccc(CO)cc2)N1C1CCCCC1` the value was 1.29 (inactive).
